# Reference: the supplement of paper PMC3334620
# Whole data set: some 33,000 sequences, median “E-score (-0.5 to 0.5)” near -0.0034, cut for the highest 2% near 0.25. The sample holds the highest values, similar sequences and a random draw of the others, so the mix is not that of the screen.
# Target: T1, Yap3 (UniProt P38749)
# T1 sequence: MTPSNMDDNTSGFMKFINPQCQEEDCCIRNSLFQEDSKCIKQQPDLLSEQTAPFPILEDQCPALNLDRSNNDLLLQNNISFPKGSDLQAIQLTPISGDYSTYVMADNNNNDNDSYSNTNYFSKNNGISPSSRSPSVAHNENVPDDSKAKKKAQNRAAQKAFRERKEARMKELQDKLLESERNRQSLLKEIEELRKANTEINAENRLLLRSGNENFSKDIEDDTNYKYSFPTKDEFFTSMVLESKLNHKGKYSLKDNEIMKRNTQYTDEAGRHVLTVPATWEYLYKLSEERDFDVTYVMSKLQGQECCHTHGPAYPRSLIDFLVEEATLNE
# Test: PBM E-score (8-mer binding enrichment) (E-score (-0.5 to 0.5)); higher = stronger / more preferred TF binding
# Conditions: protein concentration: 100 nM; construct: GST-full length
# In short: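 Each ungapped eight-base word and its reverse complement, pooled, received an E-score from the Universal PBM Analysis Suite. Underlying scans, normalised with masliner, recorded fluorescent anti-GST bound to GST-tagged yeast transcription factors. These were applied at about 100-200 nM to universal all-10-mer Agilent arrays double-stranded by primer extension.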
row,Sequence,PBM E-score
1,ATATAAAT,0.242
2,AATTTATA,0.294
3,GTTTCATA,0.0741
4,AACTCAAA,0.187
5,ATATAGTA,0.264
6,TCAAACCA,0.165
7,GGATGATA,0.122
8,CTAATACA,0.25
9,CAAGTACA,-0.0722
10,CTAAGTAC,0.016
11,ATAAGATG,0.176
12,TCGATCCA,-0.0884
13,GTTATATA,0.224
14,CTTGGTAA,0.101
15,ACGCGCAC,-0.015
16,GCTCCAGC,-0.037
17,CTGCACTC,0.0431
18,ACTCGTTC,-0.0576
19,GCTATATA,0.101
20,CATAAAGG,0.00277
21,AAGAGAGC,-0.218
22,ACTAGCAT,-0.0172
23,GTACAAGA,0.0226
24,ATCGCTGG,-0.223
25,CTCGCTGC,-0.0528
26,TATTAGAA,0.287

row,Sequence,PBM E-score
1,ACAACTGC,0.0481
2,CGCTGTCA,-0.151
3,GTATATAC,0.0969
4,TACTACTA,0.223
5,ACGATTAA,0.0578
6,AACTATTC,0.125
7,CTAATGTA,0.148
8,ACATACCC,0.0479
9,CATACGAC,0.0835
10,ACCATATA,0.285
11,GCGGTCGA,0.0757
12,GAAATTAA,0.342
13,GCACTATA,0.0864
14,GCATGACC,-0.158
15,TCCGCAAA,0.0357
16,CATTATAA,0.0345
17,ATTTCGAC,-0.0412
18,CAATCGGC,-0.0271
19,AAATTAGT,0.283
20,GATTAAAA,0.192
21,CCACTTAC,0.257
22,CGTTGTGA,-0.0712
23,GTTATGTA,0.151
24,AATATGAA,0.279
25,CAGAGAAG,-0.127
26,ACTTTACT,0.284

row,Sequence,PBM E-score
1,ATCACGTC,0.16
2,GACATTCC,-0.186
3,GACTGTCC,-0.203
4,ATACCACC,0.086
5,CATAATTA,0.316
6,CCGCATCA,-0.0944
7,GAAGGCAC,-0.128
8,GACTGAGC,-0.255
9,GATGAGTA,0.181
10,ACCAAGAC,0.175
11,ACAAATAG,0.202
12,AGTGGTTA,0.142
13,TCGAAGAA,-0.0713
14,CATTAAAA,0.281
15,ATTTGTAA,0.373
16,ATCACGTA,0.311
17,GCGCACCA,-0.0312
18,GTCTAGCA,0.0493
19,CTTACGAC,0.0511
20,CAAATACC,0.0818
21,AATAGTTA,0.0935
22,AATGTTGA,0.0691
23,AGAGATAA,0.169
24,GGTAGTCA,-0.176
25,GCTATTAA,0.103
26,ACCCAAAC,0.0961

row,Sequence,PBM E-score
1,ACATTCTG,-0.0885
2,CGAGTGTA,-0.0629
3,TATTAACA,0.23
4,AAGGGGCA,-0.105
5,ACAGAAAC,0.285
6,AACCTAAA,0.142
7,AGGCAGAA,-0.0515
8,AATGGTCA,0.26
9,GTGACTGA,0.167
10,CGATGGCA,-0.145
11,CTATATCA,0.264
12,GGTAATAA,0.165
13,AACAGCAC,0.0426
14,ACGGTAGA,-0.0586
15,CCTTATTA,0.33
16,ATTTCGAG,0.141
17,CATATTAA,0.299
18,AATATCAA,0.244
19,CATTTCCC,0.293
20,GGAGATAA,0.107
21,ACTTTACC,0.149
22,AGCGATTA,0.00413
23,CGTATTAG,0.152
24,AAATTAAT,0.229
25,ACACTGAT,0.0678
26,GATTAAGA,0.193

row,Sequence,PBM E-score
1,CAACCGCA,0.00088
2,ATTTGTTA,0.166
3,ACGCTCAC,-0.0296
4,ATTTGATA,0.273
5,ATAATGTC,0.195
6,CCACTAAG,0.0472
7,ATTAGTGA,0.179
8,TGAGCTCA,0.0969
9,CCAGGTTC,-0.317
10,GCCAATCA,-0.169
11,AAGACAAG,0.045
12,CGGATGAC,0.0307
13,CATTTTCC,0.193
14,AGTTAATA,0.264
15,ATTATTCG,0.274
16,AAATAATT,0.287
17,GATTAATA,0.367
18,ACTAGCGC,0.0683
19,GACTTTGA,0.00307
20,ATCATTAA,0.207
21,AATACGTC,0.188
22,CTTACTAC,0.211
23,CCTAATCC,0.0254
24,GTAGTTTA,0.203
25,ATATATTG,0.0595
26,CCTGCATC,-0.0897

row,Sequence,PBM E-score
1,TCGCGCCA,-0.0451
2,GATAACCA,0.161
3,AATTATGT,0.164
4,ACCAGGTG,-0.245
5,ATGTAAGA,0.277
6,AATTTAAC,0.113
7,ATTGCTCA,-0.00161
8,AATTTACT,0.271
9,GTCATCCA,0.0539
10,CCGGAAAA,0.106
11,GCCGTATA,0.141
12,AGTAATAT,0.295
13,CGACCGCG,-0.129
14,GAGTGGAA,0.0318
15,CTATCTTA,0.126
16,ATTACCAA,0.271
17,AACAATTA,0.323
18,AAAATCTA,0.0549
19,TTAAAGAA,0.19
20,ACCAAAAA,0.277
21,CAAATATG,0.131
22,AGTTACAC,0.0567
23,AGAAATTG,0.266
24,ATTTAATA,0.302
25,GATTACCA,0.153
26,CAGCACAC,-0.173

row,Sequence,PBM E-score
1,GTGCCGCA,-0.0486
2,TCTATTCA,0.222
3,ACCACTGC,-0.048
4,AACACTGC,0.186
5,CATCTGGC,-0.066
6,GTTAGTTA,0.169
7,GTGTGAAA,0.133
8,TCGATTAA,0.308
9,GACTTACC,-0.11
10,CTACGTAA,0.135
11,CCTTTATA,0.0052
12,CTGTTCAA,0.0116
13,CGTAGATC,0.0115
14,ATCATAAG,0.247
15,CGCAATAG,0.105
16,ACGTATTG,0.111
17,GCCAAGAC,-0.195
18,AGTATTAG,0.327
19,GGCCCACA,-0.119
20,CCAACATC,-0.011
